Screens as filed in PubChem BioAssay.
TDP1 cell noCPT = qHTS for Inhibitors of human tyrosyl-DNA phosphodiesterase 1 (TDP1): qHTS in cells in absence of CPT; DT40 Tdp1-/- hTDP1 cells, no CPT, ATP luminescence, 48 h; Potency, µM (top dose mostly 46.2 µM), without a hit: at the top dose activity change, negative = growth inhibition, actives largely listed as inhibitors; 420,000 tested, 15% active; AID 686978, 2013; note: potency is the fitted concentration of half-maximal effect; % is set by controls: 0 for no effect and ±100 for the full control effect; nearly all actives have a fitted effect of over 55% in size
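Chicken DT40 Tdp1-/- cells complemented with human TDP1, screened without camptothecin (DMSO vehicle only), 400 cells/well. Compounds pin-transferred, cells incubated at 37 °C for at least 48 hr. Growth read as ATP-dependent luminescence (CellTiter-Glo, 30 min at RT).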
HepG2 viability = qHTS for Inhibitors of TGF-b: Cytotox Counterscreen; HepG2 CAGA-GFP viability, ATP luminescence, 18 h; Potency, µM (top dose mostly 46.1 µM), without a hit: top-dose activity change, negative = cytotoxicity, actives largely listed as cytotoxic; 410,000 tested, 0.76% active; AID 588856, 2011; note: potency is the fitted concentration of half-maximal effect
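HepG2 CAGA-GFP cells (1000/well, DMEM with 1% FBS) received compound, then TGF-beta at 500 pg/mL final, and were incubated 18 hours at 37 degrees C. Viability was read by CellTiter-Glo luminescence. Media-only wells were set as complete cell-killing and DMSO as no toxicity.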
TDP1 cell CPT = qHTS for Inhibitors of human tyrosyl-DNA phosphodiesterase 1 (TDP1): qHTS in cells in presence of CPT. AID 686979, 2013. Potency, µM (doses to about 46.2 µM), inactives show at the top dose activity change, negative = growth inhibition, hits mostly inhibitors. chicken DT40 Tdp1-/-;hTDP1 cells + 20 nM CPT, ATP luminescence, 48 h. 420,000 tested, 12% active; note: potency is the fitted concentration of half-maximal effect; % is set by controls: 0 for no effect and ±100 for the full control effect; nearly all actives have a fitted effect of over 55% in size
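Cell growth measured by CellTiter-Glo luminescence after a minimum 48 h, 37 C compound exposure with 20 nM CPT in Tdp1-knockout DT40 cells stably expressing hTDP1, seeded 400/well; qHTS titration format.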
TDP1 block = qHTS Assay for Inhibitors of Tyrosyl-DNA Phosphodiesterase (TDP1) | recombinant TDP1, AlphaScreen DNA substrate cleavage | Potency, µM (highest dose often 130 µM), without a hit: at the top dose activity change, negative = inhibition, most hits filed as inhibitors | 350,000 tested, 0.28% active | Tyrosyl-DNA phosphodiesterase 1 (Homo sapiens), Q9NUW8; note: potency is the fitted concentration of half-maximal effect; % is set by controls: 0 for no effect and ±100 for the full control effect; nearly all actives have a fitted effect of over 40% in size
Target sequence (Q9NUW8 whole entry, looked up): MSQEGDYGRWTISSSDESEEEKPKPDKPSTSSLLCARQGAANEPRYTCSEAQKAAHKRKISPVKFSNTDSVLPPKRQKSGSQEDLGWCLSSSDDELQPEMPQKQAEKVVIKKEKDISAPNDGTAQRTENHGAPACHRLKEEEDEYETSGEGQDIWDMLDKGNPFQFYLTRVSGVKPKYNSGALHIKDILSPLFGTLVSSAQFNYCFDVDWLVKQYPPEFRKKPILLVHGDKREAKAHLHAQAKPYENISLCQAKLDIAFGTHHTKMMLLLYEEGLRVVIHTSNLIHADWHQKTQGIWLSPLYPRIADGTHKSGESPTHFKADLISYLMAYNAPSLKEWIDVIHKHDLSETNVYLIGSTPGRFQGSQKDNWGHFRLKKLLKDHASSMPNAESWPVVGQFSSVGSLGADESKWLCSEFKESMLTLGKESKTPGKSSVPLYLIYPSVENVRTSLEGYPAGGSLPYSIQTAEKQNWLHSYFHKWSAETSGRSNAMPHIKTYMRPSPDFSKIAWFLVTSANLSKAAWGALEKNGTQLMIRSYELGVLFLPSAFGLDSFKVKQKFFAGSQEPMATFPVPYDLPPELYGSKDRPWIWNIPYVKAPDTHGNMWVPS
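Compounds were preincubated with Tdp1 (1 nM final) for 15 min at room temperature before substrate (15 nM final) started a 5 min reaction; beads (10 ug/ml final) were then added for 10 min before AlphaScreen detection.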
IL1B secr inh = qHTS for Inhibitors of Inflammasome Signaling: IL-1-beta AlphaLISA Primary Screen; activity change, % at 57.5 µM; THP-1 LPS/ATP IL-1B secretion, AlphaLISA, 16 h; hits give low values; 360,000 tested, 4.7% active; in the data active = activity change below about -50%; inconclusive = mostly about -30% to -49%; note: % is set by controls: 0 for no effect and ±100 for the full control effect
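THP-1 cells pretreated 1 hr with compounds (up to 57.5 uM final), then stimulated with LPS (250 ng/mL final) plus ATP (1.25 mM final); secreted IL-1B measured by AlphaLISA after 16 hr, decreased signal indicating inhibition.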
TGFb SMAD3 inh = qHTS for Inhibitors of TGF-b; HepG2 CAGA-GFP TGF-b/SMAD3 reporter, GFP fluorescence, 18 h; TGF-beta stimulated, 500 pg/mL final; Potency, µM (doses to about 46.1 µM), inactives show at the top dose activity, negative = inhibition, actives largely listed as inhibitors; 410,000 tested, 1.2% active; note: potency is the fitted concentration of half-maximal effect; % is set by controls: 0 for no effect and ±100 for the full control effect; nearly all actives have a fitted effect of over 65% in size
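HEPG2 CAGA-GFP reporter cells (1000/well, DMEM with 1% FBS) received compounds, then recombinant TGF-beta at 500 pg/mL final for 18 hours at 37 degrees C. Per-cell GFP summed per well was normalised to unstimulated and stimulated DMSO controls before curve fitting.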
* hit, by the source's call; ? = inconclusive; . = no result given; ! = not confirmed by another sample; [ ] = remark or other dose. Most compounds without a hit are left out; they make up all but 19% or so of the library. Unless noted, calls come from the whole dose curve; as a rule, active = well fitted curve in the direction sought with a large enough effect; inconclusive = small, poorly fitted or top-dose-only effect, or another doubt; inactive = no such curve, though single readings can be large; an effect the other way counts as inactive or inconclusive.

SMILES	TDP1 cell noCPT	HepG2 viability	TDP1 cell CPT	TDP1 block	IL1B secr inh	TGFb SMAD3 inh
O=C(COCc1cc(-c2ccc3c(c2)OCO3)on1)N1CCN(c2cccc(C(F)(F)F)c2)CC1	23.1µM*!	-9.8%	13µM*	0.5%	-9.6	?
Cc1cc(NC(=O)CN2C(=O)NC(CC(C)C)C2=O)ccc1Br (configuration not stated)	?	-5.4%	-26.7%	-3.2%	-5.1	2.8%
Cc1cc(O)c(C(c2cccc(F)c2)N2CCN(c3ccccc3)CC2)c(=O)n1Cc1ccco1 (configuration not stated)	-17.1%	-0.5%	-24.1%	2.7%	.	0.5%
Cc1ccc(C(C[N+](=O)[O-])c2c(N)n(C)c(=O)n(C)c2=O)cc1 (configuration not stated)	5.17µM*	-90.0%	3.66µM*	1.9%	?	?
CC(=O)c1ccc(N2CCN(S(=O)(=O)c3ccc4c(c3)CC(C)N4C(C)=O)CC2)cc1 (configuration not stated)	7.31µM*	-15.7%	23.1µM*	2.8%	50.1	-25.6%
Cn1cc(CN2CCN(c3ccc(Cl)cn3)CC2)c(-c2ccccc2F)n1	?	-26.1%	?	2.7%	?	?
CSc1cccc(NC(=S)Nc2ccc(F)cc2)c1	?	0.6%	23.1µM*	5.9%	-2.5	-0.1%
COc1ccc(C(=O)Nc2ccc3nc(C)sc3c2)cc1S(=O)(=O)N1CCOCC1	?	-9.7%	?	.	11.5	0.1%
O=C(NNC(=O)C1CC(=O)N(Cc2ccccc2)C1)c1ccc(F)cc1 (configuration not stated)	0.8%	-4.8%	9.2%	.	8.1	-1.7%
CN1CCN(c2nc3c(S(=O)(=O)c4ccc(Br)cc4)nnn3c3ccsc23)CC1	?	-20.1%	?	5.1%	.	-0.5%
O=[N+]([O-])c1ccc(CSc2ccc(S(=O)(=O)N3CCOCC3)cn2)cc1	?	2.3%	?	3.0%	-63.6*	-17.0%
COc1ccc(C2c3c(n(C)c4ccccc34)C(=O)N2CC(=O)Nc2cc(Cl)ccc2C)cc1 (configuration not stated)	20.6µM*	-17.2%	?	5.6%	.	0.0%
O=C(COC(=O)[C@@H]1CC(O)CN1S(=O)(=O)c1ccccc1[N+](=O)[O-])c1ccccc1 (some centres not stated)	-2.5%	-7.7%	-6.6%	5.3%	11.5	-22.7%
Cc1cc(-c2ccccc2)nc(N/N=C/c2ccc(O)cc2)n1	?	-26.1%	11.6µM*	4.5%	-100.3*	-27.3%
COc1ccc(C(=O)NCC(c2ccco2)N2CCc3ccccc3C2)c(OC)c1 (configuration not stated)	8.2µM*	-35.3%	23.1µM*	.	55.1	?
COc1ccc2oc(=O)c(-c3nnc(N)s3)cc2c1	-26.9%	6.1%	1.0%	-10.0%	-84.2*	-4.3%
Cc1ccccc1C(=O)N1CCN(CCNC(=O)C(=O)Nc2ccc(Br)cc2)CC1	?	-53.7%	14.6µM*	4.2%[56.1 µM]	0.0	4.3%
Cc1ccc(-c2nn3c(=O)cc(CN4CCN(C(=O)/C=C/c5ccccc5)CC4)nc3s2)cc1	-15.0%	1.2%	-12.1%	-2.7%	.	-1.3%
COc1cccc(OC)c1C(=O)OCC(=O)NC1CCCCCC1	?	0.9%	?	2.4%	10.8	16.3%
O=C1CCCc2nn(-c3ccccc3)c(-c3ccncc3)c21	16.4µM*	12.0%	?	5.2%	0.0	?
CC(=O)c1ccc(N2CCC(c3cc(-c4ccc(Cl)cc4Cl)n[nH]3)CC2)c([N+](=O)[O-])c1	6.51µM*	-29.2%	4.11µM*	7.9%	-55.1*	?
CCCC(=O)Nc1ccc(Sc2ccc([N+](=O)[O-])cc2)cc1	2.31µM*	-16.0%	2.31µM*	2.8%	?	-10.7%
Cc1ccc(OCC(=O)c2cc(C)n(C)c2C)c([N+](=O)[O-])n1	-15.4%	10.5%	-9.5%	5.6%	14.4	5.4%
Nc1nc(-c2ccc(Cl)cc2)cc(C(F)(F)F)n1	-1.3%	-2.2%	-16.0%	1.0%	-4.3	-1.7%
Cc1ccc(S(=O)(=O)N2CCN(C(=O)CN3CCOCC3)C2c2ccccc2)cc1 (configuration not stated)	16.4µM*	-32.7%	?	1.0%	-1.7	-14.0%
SMILES	TDP1 cell noCPT	HepG2 viability	TDP1 cell CPT	TDP1 block	IL1B secr inh	TGFb SMAD3 inh
Cc1nnc(Nc2ccc(S(N)(=O)=O)cc2)c2ccccc12	6.6%	1.1%	29.3%	.	-2.6	28.9%
COc1ccc(Nc2oc(COc3ccccc3F)nc2C#N)cc1	13µM*	-26.9%	?	4.9%	-2.4	-2.3%
O=C(Oc1c(-c2ccccc2Cl)oc2ccccc2c1=O)c1ccc(Cl)cc1	?	5.9%	?	1.9%	-1.1	7.3%
COc1ccccc1Nc1ccc2nonc2c1[N+](=O)[O-]	9.9%	-6.9%	-0.2%	6.1%	18.1	-12.9%
O=C(CN1CCN(CC(=O)Nc2ccccc2F)CC1)Nc1cccc(F)c1	-25.4%	-4.8%	-21.9%	.	-9.9	28.6%
CCN(CC)C(=O)C1=C(C)N(CCCOC)C(=O)C(CC(=O)NC(c2ccccc2)c2ccccc2)C1 (configuration not stated)	7.31µM*	2.7%	5.8µM*	.	3.6	9.3%
Cc1sc2nc(-c3cccs3)nc(N3CCCN(C)CC3)c2c1C	.	.	.	6.2%	.	.
COc1ccc(COc2cc(-c3cccc(OC)c3)nc3ccc(NC(=O)C(C)C)cc23)cc1	4.61µM*	12.7%	4.61µM*	1.3%	61.2	-13.3%
COC(=O)[C@H]1C2CC3c4[nH]c5ccccc5c4CCN3CC2CC[C@@H]1O (some centres not stated)	-11.6%	.	-3.0%	6.1%	.	.
Cc1cc2nc(-c3ccc(SCC(=O)Nc4ccc(S(=O)(=O)N5CCCC5)cc4)nc3)[nH]c2cc1C	13µM*	-43.8%	-5.2%	2.3%	50.1	-12.8%
COCc1ccccc1C1=CC(=O)C[C@H](c2ccc(F)cc2)C1	-25.9%	-17.9%	-7.5%	-4.8%	-15.2	1.2%
Cn1cc(S(=O)(=O)c2ccccc2)c(=O)c2cc(F)c(N3CCCCCC3)cc21	?	-15.9%	?	5.0%	.	?
Cc1c(C(C)(C)O)[nH]c2ccc(C(F)(F)F)cc12	?	-25.0%	?	.	18.5	-10.3%
CC(=O)N1CCN(c2nc3c(C)ccc(Cl)c3s2)CC1	?	-35.7%	-1.4%	7.8%	.	5.5%
O=C1CCc2cc(S(=O)(=O)Nc3cccc(B(O)O)c3)ccc2N1	.	.	.	0.4%	.	.
COC(=O)CSc1nnc(-c2ccc(S(=O)(=O)N3CCCC3)cc2)o1	-10.7%	11.5%	14.3%	.	-51.5*	1.5%
CCOc1cccc(OCCCn2c(-c3ccc(Br)cc3)nc3ccccc3c2=O)c1	-19.2%	-44.8%	-26.4%	.	.	-9.7%
